The record followed here is PubChem BioAssay.

Experiment [1] is described as follows: inhibitors of TNFa-induced NFkB p65 translocation, primary screen, imaging, HUVEC, MLSMR starter and 10KST1 sets (AID 438;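 active = inhibition above 20% together with a positive visual image hit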;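 note: compound added about 3h40 before a 20 min TNFalpha stimulation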;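 for inhibition: signal is the nuclear over cytoplasmic p65 intensity ratio per well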). The following applies: HUVEC TNFa-induced p65 nuclear translocation; cell count: measured here: nuclei count (cytotoxicity indicator), at 2.08 µM unless noted; inhibition: at 2 µM, stronger effect = higher value unless noted.
Experiment [2] can be described thus: inhibitors of mutant huntingtin aggregation, primary screen, imaging, exon1htt(103Q)mCFP cells, high-content imaging (AID 483;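 active = visual image review flags a hit and inhibition of aggregation exceeds 20%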;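 note: compound exposure lasted 3 days before fixation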;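 for nuclei count: percent of the per-plate median nuclei count of sample wells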). The following applies: exon1htt(103Q)mCFP cell line, aggregate imaging, at 2 µM; inhibition of aggregation: stronger effect = higher value; nuclei count: measured here: cell count, toxicity.
Experiment [3] is described as follows: inhibitors of E-selectin induction by TNFa, primary screen, imaging, HUVEC, immunofluorescence, MLSMR starter and 10KST1 sets (AID 487;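 active = visually confirmed hit in the image check and inhibition above 20%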;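 for inhibition: signal is fraction of cell area covered by stained E-selectin grains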;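 for nuclei count: 100% = median nuclei count of all wells on the same plate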). The following applies: HUVEC TNFalpha-induced E-selectin immunofluorescence imaging, at 2 µM; inhibition: stronger effect = higher value; nuclei count: measured here: cell number, toxicity.
Experiment [4] is described as follows: DUSP6 inhibitors restoring Erk phosphorylation by chemical complementation, primary imaging in DUSP6-transfected HeLa (AID 609;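 active = compounds giving at least 50% inhibition in the cell-based MKP-3 phosphatase rescue imaging test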;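 for inhibition: phospho-Erk level distribution per well compared with pooled transfected vehicle control wells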). The following applies: HeLa MKP-3 transfected, phospho-Erk imaging KS statistic, at 10 µM.
Experiment [5] concerns the target Dual specificity protein phosphatase 6 (Homo sapiens) (UniProt Q16828). The description is as above. The following applies: HeLa MKP-3 transfected, phospho-Erk imaging KS statistic, at 10 µM, stronger effect = higher value.
For experiment [6], the target named is Voltage-gated potassium channel subunit beta-2 (Rattus norvegicus) (UniProt P62483). Briefly: KvBeta enzyme negative modulators, primary screen, biochemical, NADPH fluorescence (AID 622;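 active = fluorescence slope higher than the sample average by over 3 SD, cut at about -0.22 in these data, passing the limit was not always enough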;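 note: slope of raw intensity against log time taken from 70 to 1610 s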). The following applies: recombinant KvBeta, 4-cyanobenzaldehyde reduction, at 10 µM, stronger effect = higher value.
The target is the same in experiment [7]. Put plainly: KvBeta positive modulators, primary screen, biochemical, NADPH fluorescence (AID 623;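 active = NADPH fluorescence slope more negative than the mean of all samples by about 3 SD, 99.7% confidence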;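 note: fluorescence intensity change per second fitted from 20 to 320 s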). The following applies: Recombinant KvBeta, NADPH fluorescence decrease slope, 10 min; at 10 µM; stronger effect = lower value.
Experiment [8] deals with Alpha-2C adrenergic receptor (Homo sapiens) (UniProt P18825). Put plainly: modulators of alpha2C/GIRK thallium flux, primary screen, cell-based, HEK293 alpha2C/GIRK1/2 (AID 624;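 active = fluorescence slope after compound addition differing from the mean of all screened samples at 99.7% confidence, in either direction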;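 note: slope of fluorescence ratio to pre-addition baseline per second over 15 to 24 s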). The following applies: thallium flux BTC fluorescence, at 10 µM, actives lie on both sides.
Experiment [9] is described as follows: inhibitors of larval lipid processing in zebrafish, primary screen, whole organism, PED6 fluorescence, gall bladder and intestine (AID 686;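 active = a full or partial loss of lipid-probe fluorescence in the fish gall bladder, intestine or both, judged by eye; inactive = no fluorescence loss, or compound toxic to the fish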;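 note: larvae 5 to 7 days old with five fish per well; signal comes from phospholipase A2 cleavage of quenched PED6 carried via bile; overnight exposure to compound and PED6 before scoring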). The following applies: Zebrafish larvae PED6 lipid processing, fluorescence scoring.
Experiment [10] can be described thus: inhibitors of Chlamydomonas gravitaxis, primary screen, whole organism, Chlamydomonas reinhardtii, WT vs cilia-less mutant, absorbance, 96-well (AID 463189).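 Note: 0% = wild type cc124 cells in DMSO and 100% = ciliumless bld1 mutant cells.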 The following applies: OD600 absorbance, 2 days, at 10 µM, stronger effect = higher value.
Experiment [11] in a line: inhibitors of Sendai virus-induced IRF3 signaling, primary screen, TLR/RLR signaling modifier project, cell-based, Sendai virus stimulus, luciferase, 10K MLSCN set (AID 602276;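 active = inhibition at or above 50% at 10 µM; inactive = inhibition below 50%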;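 note: firefly luciferase from ISG56 promoter only with Renilla not read in this screen; 0% = Sendai virus plus DMSO and 100% = medium plus DMSO without virus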). The following applies: HEK293 RL24 IRF3 luciferase reporter, at 10 µM, stronger effect = higher value.
The nature of experiment [12]: inhibitors of poly I:C-induced TLR3 signaling, primary screen, cell-based, poly I:C stimulus, luciferase, 10K MLSCN set (AID 602277;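 active = inhibition of the reporter signal at or above 50%; inactive = inhibition below 50%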). The following applies: HEK293-TLR3 RL24 IRF3 luciferase reporter, at 10 µM, stronger effect = higher value.
Experiment [13] addresses Muscarinic acetylcholine receptor M4 (Homo sapiens) (UniProt P08173). Briefly: compounds altering M4/GIRK thallium flux, either direction, primary screen, M4 allosteric agonist project, cell-based, HEK293 M4/GIRK, BTC-AM (AID 625;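 active = fluorescence slope after compound addition differing from the mean of all tested samples at 99.7% confidence, mostly higher but some lower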;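 note: thallium influx through GIRK channels coupled to M4 in HEK293 cells with BTC-AM dye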). The following applies: at 10 µM, actives lie on both sides.
The mark [14] stands for this setting: measured here: cell density z-score.
Setting [15] is: measured here: nuclear c-Myc green intensity z-score.
The mark [16] stands for this setting: measured here: nuclear pErk red intensity z-score, stronger effect = higher value.

Values joined by “and” are separate entries in the source; they are usually repeats but may differ in a detail not shown here. Equal values may be shown once. Active and inactive are the calls of the source.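 Rule for the calls, unless noted: active = inhibition at or above 50% relative to wild type and mutant plate controls; inactive = inhibition below 50%.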

Chain of Voltage-gated potassium channel subunit beta-2 (Rattus norvegicus) (P62483 whole entry, looked up): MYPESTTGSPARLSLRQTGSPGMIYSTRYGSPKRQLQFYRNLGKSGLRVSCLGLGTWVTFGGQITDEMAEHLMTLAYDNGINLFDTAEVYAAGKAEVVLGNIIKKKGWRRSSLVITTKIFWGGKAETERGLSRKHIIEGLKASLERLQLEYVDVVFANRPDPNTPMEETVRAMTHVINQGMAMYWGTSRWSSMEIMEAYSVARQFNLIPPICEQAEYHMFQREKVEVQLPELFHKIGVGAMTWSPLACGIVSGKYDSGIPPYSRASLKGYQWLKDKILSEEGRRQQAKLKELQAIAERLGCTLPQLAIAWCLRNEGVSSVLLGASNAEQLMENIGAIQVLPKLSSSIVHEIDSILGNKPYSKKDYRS
Chain of Dual specificity protein phosphatase 6 (Homo sapiens) (Q16828 whole entry, looked up): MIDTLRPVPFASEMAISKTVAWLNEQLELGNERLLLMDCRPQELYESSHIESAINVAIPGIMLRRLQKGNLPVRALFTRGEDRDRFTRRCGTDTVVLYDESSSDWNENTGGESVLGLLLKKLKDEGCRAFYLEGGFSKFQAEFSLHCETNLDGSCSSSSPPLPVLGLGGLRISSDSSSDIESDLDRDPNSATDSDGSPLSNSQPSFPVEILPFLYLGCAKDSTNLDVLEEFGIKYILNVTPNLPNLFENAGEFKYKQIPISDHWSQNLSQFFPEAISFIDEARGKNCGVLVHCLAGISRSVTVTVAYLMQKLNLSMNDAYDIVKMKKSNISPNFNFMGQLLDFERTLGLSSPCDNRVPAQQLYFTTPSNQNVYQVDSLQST
Chain of Alpha-2C adrenergic receptor (Homo sapiens) (P18825 whole entry, looked up): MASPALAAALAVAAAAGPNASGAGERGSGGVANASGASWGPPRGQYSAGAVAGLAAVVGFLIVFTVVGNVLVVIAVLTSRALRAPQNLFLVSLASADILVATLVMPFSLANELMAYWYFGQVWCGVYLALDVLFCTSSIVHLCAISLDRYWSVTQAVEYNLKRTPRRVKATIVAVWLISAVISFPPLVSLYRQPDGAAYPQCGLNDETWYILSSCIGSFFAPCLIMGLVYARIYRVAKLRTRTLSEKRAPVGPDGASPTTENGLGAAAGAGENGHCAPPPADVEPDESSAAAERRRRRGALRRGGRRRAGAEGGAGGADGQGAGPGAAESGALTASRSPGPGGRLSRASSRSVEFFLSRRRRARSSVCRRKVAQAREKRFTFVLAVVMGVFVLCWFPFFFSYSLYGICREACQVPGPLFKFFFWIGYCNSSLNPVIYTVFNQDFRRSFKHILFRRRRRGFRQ
Chain of Muscarinic acetylcholine receptor M4 (Homo sapiens) (P08173 whole entry, looked up): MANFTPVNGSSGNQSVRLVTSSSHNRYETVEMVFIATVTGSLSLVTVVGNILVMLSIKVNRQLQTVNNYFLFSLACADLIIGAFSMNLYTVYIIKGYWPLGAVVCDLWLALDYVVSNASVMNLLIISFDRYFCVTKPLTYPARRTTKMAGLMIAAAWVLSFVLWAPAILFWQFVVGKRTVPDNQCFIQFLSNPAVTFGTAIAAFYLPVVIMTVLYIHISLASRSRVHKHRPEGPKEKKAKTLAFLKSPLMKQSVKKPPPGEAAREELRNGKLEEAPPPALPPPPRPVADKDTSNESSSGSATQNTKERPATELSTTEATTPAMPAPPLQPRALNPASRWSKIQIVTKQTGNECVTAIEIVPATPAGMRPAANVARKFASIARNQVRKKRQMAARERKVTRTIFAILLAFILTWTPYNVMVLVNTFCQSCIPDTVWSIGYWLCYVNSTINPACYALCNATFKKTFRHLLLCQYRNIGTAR

In turn, `O=c1c2ccccc2[se]n1-c1ccccc1` had a cell count in experiment [1] of 504. The inhibition – broadly, the relative decrease from the control value, in per cent – in experiment [1] is -10.8% (inactive); in experiment [3] it was -42.3% (inactive); in experiment [5], 7.39% (inactive); in experiment [10] it was 6.32% (inactive) and 27.8% (inactive); in experiment [11], 0.283% (inactive); in [12], 12.7% (inactive). The inhibition of aggregation in experiment [2] is 7.2% (inactive). Moreover, the nuclei count in experiment [2] was 84.9%; in experiment [3], 117%. The results for the z-score in experiment [4] (setting [14]), in experiment [4] (setting [15]) and in [4] (setting [16]) were 1, 0.0235 and -0.954, respectively. Further, the fluorescence slope in experiment [6] is -0.437 (inactive). For the same compound, the NADPH fluorescence slope in experiment [7] is -0.000217 (active). Also, in experiment [8], the slope was 0.00458 (inactive). Moreover, the compound was called inactive in experiment [9].
In experiment [1], `COc1ccc2[nH]cc(CCN(C)C)c2c1` returned a cell count of 560. The inhibition in experiment [1] is -3.3% (inactive); in experiment [3] it was -34% (inactive); in experiment [5] it was 3.59% (inactive); in experiment [10], 12.8% (inactive) and -9.88% (inactive); in [11], 7.44% (inactive); in [12] it was 13.2% (inactive). Besides, in [2], the inhibition of aggregation was -16.8% (inactive). Moreover, the nuclei count in [2] was 95.6%; in [3], 102%. Besides, the z-score was -0.633 in experiment [4] (setting [14]), 0.535 in [4] (setting [15]) and 0.345 in experiment [4] (setting [16]). For the same compound, the fluorescence slope in [6] was -0.516 (inactive). Besides, the NADPH fluorescence slope in experiment [7] was 1.6e-07 (inactive). Besides, in experiment [8], the slope was 0.00666 (inactive). The call in experiment [9] was inactive.
In the case of `CC1=C(C(=O)OC(C)C)[C@]2(C(=O)N(CC(N)=O)c3ccccc32)C(C#N)=C(N)O1`, the cell count in experiment [1] was 568. In addition, the inhibition was -7.6% (inactive) in experiment [1]; -47.2% (inactive) in experiment [3]; -0.624% (inactive) in experiment [5]; 1.76% (inactive) in experiment [10]; 15.6% (inactive) in [11]; 21.9% (inactive) in [12]. Besides, the inhibition of aggregation in experiment [2] was -10.5% (inactive). The nuclei count in [2] turned out to be 87.4%; in [3] it was 126%. The z-score was 1.04 in [4] (setting [14]), -0.385 in experiment [4] (setting [15]) and -1.8 in [4] (setting [16]). The values for the fluorescence slope in experiment [6] and in experiment [13] were -0.435 (inactive) and 0.00529 (inactive), respectively. For the same compound, in experiment [7], the NADPH fluorescence slope is -5.8e-05 (inactive). For the same compound, the slope in experiment [8] is 0.00458 (inactive). Further, in [9], the compound was classed as inactive.
For `C[C@H]1CCC/C=C/C2C[C@H](O)CC2[C@H](O)/C=C/C(=O)O1` (stereo partly specified), the cell count in experiment [1] is 647. Besides, the inhibition in experiment [1] was 83.2% (active); in experiment [3], 94.9% (active); in [5], 23.4% (inactive); in experiment [10], 155% (active); in experiment [11] it was -44.8% (inactive); in experiment [12] it was 83% (active). Also, the inhibition of aggregation in [2] was -436% (inactive). For the same compound, the values for the nuclei count in experiment [2] and in experiment [3] were 0.6% and 120%, respectively. The z-score in [4] (setting [14]) is -0.283; in [4] (setting [15]), 0.495; in [4] (setting [16]), -0.185. For the same compound, the fluorescence slope in [6] is -0.473 (inactive). Moreover, in experiment [7], the NADPH fluorescence slope was -3.1e-05 (inactive). In addition, the slope in [8] was 0.00536 (inactive). Also, the outcome in [9] is “inactive; toxic”.
The compound `C#CCN(C)C(C)Cc1ccccc1` (stereo unspecified) gave a cell count in [1] of 624. Besides, the inhibition is -1.1% (inactive) in [1]; -90.1% (inactive) in experiment [3]; 8% (inactive) in experiment [5]; 10.4% (inactive) in experiment [10]; 16.5% (inactive) in experiment [11]; 40.6% (inactive) in experiment [12]. Moreover, the inhibition of aggregation in experiment [2] is 13.6% (inactive). For the same compound, the nuclei count in experiment [2] was 96.7%; in experiment [3] it was 124%. The z-score is -0.521 in [4] (setting [14]), 1.36 in experiment [4] (setting [15]) and 0.296 in [4] (setting [16]). In addition, in [6], the fluorescence slope is -0.447 (inactive). Moreover, the NADPH fluorescence slope in [7] was -7.1e-05 (inactive). Moreover, in [8], the slope was 0.00486 (inactive). Besides, the result in [9] was inactive.
